Bioassay records: PubChem, Sanford-Burnham Center for Chemical Genomics
CYP2C19 act = human CYP2C19 activators, primary screen, biochemical, luminescence; Cytochrome P450 2C19 (Homo sapiens), P33261; recombinant CYP2C19, luciferin-H EGE luminescence; stronger effect = higher value; 0 = fully inhibited enzyme, 1 = untreated enzyme; activation factor at 5 µM; 96,000 tested, under 10 active;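 active means activation factor of at least 2 at 5 µM in the primary screen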;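 further: 0 = wells with 2.5 mM tranylcypromine and 1 = vehicle-only wells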
Target sequence (P33261 whole entry, looked up): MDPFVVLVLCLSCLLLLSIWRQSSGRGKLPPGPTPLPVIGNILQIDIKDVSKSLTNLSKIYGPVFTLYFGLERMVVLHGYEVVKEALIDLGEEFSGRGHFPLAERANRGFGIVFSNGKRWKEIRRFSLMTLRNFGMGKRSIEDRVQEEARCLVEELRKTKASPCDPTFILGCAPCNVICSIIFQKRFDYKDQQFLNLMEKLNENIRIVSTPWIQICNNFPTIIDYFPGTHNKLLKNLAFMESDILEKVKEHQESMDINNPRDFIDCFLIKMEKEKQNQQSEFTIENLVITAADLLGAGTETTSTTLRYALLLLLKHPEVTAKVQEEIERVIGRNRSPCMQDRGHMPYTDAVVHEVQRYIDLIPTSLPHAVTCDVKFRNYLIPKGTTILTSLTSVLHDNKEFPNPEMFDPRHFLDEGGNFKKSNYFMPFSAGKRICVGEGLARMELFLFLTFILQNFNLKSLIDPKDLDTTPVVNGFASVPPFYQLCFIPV
CYP2C9 inhib = blockers of cytochrome P450 2C9 activity – biochemical, luminescence, ADME assay, primary screen. P11712. CYP2C9 Supersomes, luciferin-H conversion. inhibition, % at 5 µM. 20% of 96,000 active. AID 777, 2007;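 active means blocking of liver enzyme CYP2C9 beyond about 50% at 5 µM, limit read from the data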
CYP2C9 act = human CYP2C9 activators, primary screen, biochemical, luminescence | Cytochrome P450 2C9 (Homo sapiens), P11712 | recombinant CYP2C9, luciferin-H conversion; stronger effect = higher value; factor 1 = untreated enzyme, 0 = blocked | activation factor at 5 µM | 1.4% of 96,000 active | AID 1024, 2008;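 active means activation factor of 2 or more for CYP2C9 at a 5 µM dose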;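 further: 0 = sulfaphenazole-blocked wells and 1 = vehicle-only wells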
CYP2C19 inhib = blockers of cytochrome P450 2C19 activity – biochemical, luminescence, ADME assay, primary screen. P33261. CYP2C19 Supersomes, luciferin-H EGE luminescence, 30 min. inhibition, % at 5 µM. 21% of 96,000 active;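 active means CYP2C19 inhibition above a set limit at 5 µM in the primary screen, cut at about 50% in these data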;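 further: plate controls were negative control wells for no effect and 2.5 mM tranylcypromine positive control for full effect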
PLAP activator = PLAP enzyme activators, biochemical, luminescence, HTS | 1.2% of 96,000 active | activation fold at 20 µM | purified PLAP enzyme, luminescent substrate read-out; stronger effect = higher value | AID 696, 2007; in the data active means activation fold above about 2
* hit, by the source's call. The list is not random: actives were taken first. Their share in the collection is about 31%.

SMILES	CYP2C19 act	CYP2C9 inhib	CYP2C9 act	CYP2C19 inhib	PLAP activator
CCn1c(CSCc2ccc(F)cc2)nnc1SCC(=O)N1CCN(c2ccccc2)CC1	0.2	58*	0.4	80*	1.8
Brc1[nH]nc2ccccc12	0.9	-12	1.1	10	1
O=C(NCC1CCCO1)c1ccc(CS(=O)(=O)c2ccc(Br)cc2)o1 (centres undefined)	1	14	0.9	-4	1
COc1nc(NC(C)(C)C)nc(Oc2ccc(=O)n(-c3ccccc3)n2)n1	0.6	56*	0.4	42	1.2
O=c1[nH]cnc2scc(-c3ccc(F)cc3)c12	0.5	-39	1.4	46	0.9
N=C1C(c2ccc(Br)cc2)=C(O)C2CCc3ccccc3N12 (centres undefined)	0.5	27	0.7	50*	0.8
N#Cc1nc(-c2cccs2)oc1NCc1ccco1	0.2	90*	0.1	76*	1
O=S(=O)(c1cccc(-c2nc3ccccc3s2)c1)N1CCOCC1	0.9	0	1	12	0.8
CCc1nc2oc3cc(OC)ccc3c(=O)c2c(=O)n1-c1ccccc1	1.2	-24	1.2	-16	1
CCNC(=O)Nn1c(C)nnc1C	1.2	-18	1.2	-16	1
Cc1nc(C#N)c(NCc2ccc3c(c2)OCO3)o1	0.1	39	0.6	92*	0.8
CCOC(=O)C1=C(CSc2nccn2C)NC(=O)NC1c1ccc2c(c1)OCO2 (centres undefined)	0.1	41	0.6	88*	1.1
COc1ccc(S(=O)(=O)N2CCN(Cc3c[nH]c4ccccc34)CC2)cc1	0.5	-1	1	52*	1.2
